Reference: PubChem BioAssay (NCATS)
Records with an inconclusive call do not appear. Values without a mark were called inactive. Calls come from the whole dose curve; as a rule, active = well fitted curve in the direction sought with a large enough effect in the signal ratio; inconclusive = small, poorly fitted or top-dose-only effect, or a change in a side signal; inactive = no such curve, though single readings can be large or run the other way; the % refers to the signal ratio.

target: Tumor necrosis factor (Homo sapiens) (UniProt P01375); assay: qHTS assay to identify small molecules that stimulate Tumor Necrosis Factor-alpha (TNF-alpha) secretion (AID 651757); conditions: Human cells, HTRF 665/615 ratio; series mostly up to 92.2 µM; activation (TNF-alpha secretion): at the top concentration; note: 0% is about no effect
Excerpt: National Center for Advancing Translational Sciences [NCATS]
NIH Chemical Genomics Center [NCGC]
National Institutes of Environmental Health Sciences [NIEHS]
National Toxicology Program [NTP]
Tumor Necrosis Factor-alpha (TNF-alpha), a secreted cytokine, plays an important role in inflammatory diseases and immune disorders. TNF-alpha, a 17 kDa cytokine, is mainly secreted by activated macrophages and monocytes in response to several inflammatory and immunological stimuli. To study the effect of environmental chemicals on TNF-alpha secretion, a homogeneous TNF-alpha assay was developed using Time Resolved fluorescence (HTRF) technology based on Time Resolved Fluorescent Resonance Energy Transfer (TR-FRET) (Leister et al., Current Chemical Genomics, 5:21-29, 2011). This assay allows measuring TNF-alpha secreted from the cells in a 1536-well plate format.
THP-1 cells were dispensed at 3000 cells/5ul/well in 1536-well white solid plates. After addition of 23 nl of compound, positive controls and DMSO only, the assay plates were incubated at 37 C for 17 hrs, followed by addition of 5 uLof mixture of cryptate labeled and XL665 labeled anti-TNF-alpha antibodies. After the assay plates were incubated at room temperature for 3 hr, the plates were measured by an EnVision plate reader.

Sequence of Tumor necrosis factor (Homo sapiens) (P01375 whole entry, looked up): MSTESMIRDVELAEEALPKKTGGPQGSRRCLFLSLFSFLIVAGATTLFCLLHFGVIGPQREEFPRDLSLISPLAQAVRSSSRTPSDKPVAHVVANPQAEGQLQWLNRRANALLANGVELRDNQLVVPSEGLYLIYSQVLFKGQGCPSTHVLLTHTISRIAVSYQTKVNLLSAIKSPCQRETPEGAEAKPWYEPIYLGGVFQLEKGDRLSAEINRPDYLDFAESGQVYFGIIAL

Structure (SMILES) | activation (TNF-alpha secretion)
Oc1ccc(Cl)cc1Cc1cc(Cl)ccc1O | -0.0166%
C/C=C/c1ccc(O)c(OC)c1 | -0.0686%
C=C[C@H]1CN2CC[C@H]1C[C@@H]2[C@@H](O)c1ccnc2ccc(OC)cc12 | 0.189%
NC(=O)c1ccccc1O | 0.529%
CCCN(CCC)S(=O)(=O)c1ccc(C(=O)O)cc1 | -0.142%
OC[C@H]1O[C@@H]2O[C@H]3[C@H](O)[C@@H](O)[C@@H](O[C@H]4[C@H](O)[C@@H](O)[C@@H](O[C@H]5[C@H](O)[C@@H](O)[C@@H](O[C@H]6[C@H](O)[C@@H](O)[C@@H](O[C@H]7[C@H](O)[C@@H](O)[C@@H](O[C@H]8[C@H](O)[C@@H](O)[C@@H](O[C@H]1[C@H](O)[C@H]2O)O[C@@H]8CO)O[C@@H]7CO)O[C@@H]6CO)O[C@@H]5CO)O[C@@H]4CO)O[C@@H]3CO | 0.443%
COc1ccc(C(=O)c2ccccc2)c(O)c1 | 0.418%
CCOc1ccccc1C(N)=O | 0.205%
COc1ccc(C(Cl)=C(c2ccc(OC)cc2)c2ccc(OC)cc2)cc1 | 0.264%
CCOc1ccc(NC(C)=O)cc1 | 0.644%
CCCCC(CC)COC(=O)c1ccc(N(C)C)cc1 (stereo unspecified) | 2.44%
